Screens: PubChem BioAssay, National Center for Advancing Translational Sciences (NCATS)
A selection: hits, their analogues and other compounds. The true share with any hit is near 11%.
VACV mCherry inh: qHTS for Stage-Specific Inhibitors of Vaccinia Orthopoxvirus: mCherry Reporter Primary qHTS. Vaccinia virus mCherry reporter infection, fluorescence. Potency, µM (highest dose often 36.5 µM), hits mostly inhibitors. 310,000 compounds, 0.63% hits. AID 720579, 2013; calls by dose curve; tested in A549 cells; note: nearly all actives have a fitted effect of over 35% in size
Pf growth 48h: Primary qHTS for delayed death inhibitors of the malarial parasite plastid, 48 hour incubation; P. falciparum luciferase growth in erythrocytes, 48 h; Potency, µM (highest dose often 28.7 µM), usual class: inhibitors; 310,000 compounds, 5.9% hits; AID 504832, 2011
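A one-generation exposure of luciferase-tagged malaria parasites in RPMI 1640/Albumax erythrocyte culture, 37 C and 5% CO2. Inhibition is inferred from decreased luminescence after adding detection reagent.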
Pf growth 96h: Primary qHTS for delayed death inhibitors of the malarial parasite plastid, 96 hour incubation | AID 504834, 2011 | 320,000 compounds, 6.9% hits | Potency, µM (highest dose often 28.7 µM), hits mostly inhibitors | P. falciparum luciferase reporter growth, 96 h
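Two-generation exposure (96 h) targets delayed-death phenotype. Reporter parasites carrying integrated firefly luciferase, in red cells at 2% hematocrit and 0.05% parasitemia final, kept at 37 C, 5% CO2; luminescence loss indicates inhibition.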
VACV Venus inh: qHTS for Stage-Specific Inhibitors of Vaccinia Orthopoxvirus: Venus Reporter Primary qHTS. Vaccinia virus Venus reporter expression, fluorescence. Potency, µM (doses to about 36.5 µM), actives largely listed as inhibitors. 330,000 compounds, 0.46% hits; calls by dose curve; tested in A549 cells; note: nearly all actives have a fitted effect of over 30% in size
HCV inh: qHTS Assay for Inhibitors of Hepatitis C Virus (HCV). Huh7.5.1 HCVcc-Cre infection, luciferase reporter, 44 h. Potency, µM (doses to about 41.8 µM), actives largely listed as inhibitors. 340,000 compounds, 3.4% hits
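1,000 cells/well; 4 h culture; + compound; + HCVcc-Cre (~0.5 moi); 44 h; luciferase substrate, RT 15 min; read 15 sec.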
NS1 function inh: qHTS Assay for Inhibitors of Influenza NS1 Protein Function. Potency, µM (series often up to 46.1 µM). 270,000 compounds, 0.4% hits. AID 2326, 2010; calls by dose curve; note: actives are rising curves; nearly all actives have a fitted effect of over 50% in size
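S. cerevisiae expressing influenza A NS1, grown in glucose, washed, then diluted 1:100 into pH 6.0 -URA galactose medium with 23 nl compound. Growth recovery read as OD600; NS1-free strain serves as control.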
A number is an active result; [ ] = remark or other dose. Unless noted, calls come from the whole dose curve; as a rule, active = well fitted inhibition curve with a large enough effect; inconclusive = small, poorly fitted or top-dose-only effect, or another doubt; inactive = no such curve, though single readings can be large or run the other way.

CCN(CCCNC(=O)Cn1ncc2c(=O)oc3ccccc3c21)c1cccc(C)c1 was read as VACV mCherry inh inconclusive, Pf growth 96h inactive, VACV Venus inh inconclusive, HCV inh 13µM and NS1 function inh inactive.
Screening COc1cccc(/C=C/C(=O)c2ccc(NC3=NCCCS3)cc2)c1 returned VACV mCherry inh inactive, Pf growth 48h inactive, Pf growth 96h inactive, VACV Venus inh inactive and HCV inh inactive.
Screening COc1ccc(Cl)cc1NC(=O)c1cc(C)no1 returned VACV mCherry inh inactive, Pf growth 48h inactive, Pf growth 96h inactive, VACV Venus inh inactive, HCV inh 10µM and NS1 function inh inactive.
Screening COc1ccc(C2c3ccc4ccccc4c3Oc3ncn(CCN4CCOCC4)c(=N)c32)cc1OC (stereo not drawn) returned Pf growth 48h 9.3µM, Pf growth 96h 13µM, HCV inh inconclusive and NS1 function inh inactive.
`CCN(CC)S(=O)(=O)c1cccc(NC(=O)c2ccc(Br)cc2)c1` gave VACV mCherry inh inconclusive, Pf growth 48h inconclusive, Pf growth 96h inactive, VACV Venus inh inactive and HCV inh 8.9µM.
`Cc1nc(NC(=O)/C=C/c2ccccc2)sc1C(=O)Nc1ccc(Cl)cc1` gave Pf growth 48h inconclusive, Pf growth 96h inactive, HCV inh inactive and NS1 function inh inactive.
CC(C)CCNC(=O)C1CCC(=O)N1CCc1ccccc1 (stereo not drawn) was read as VACV mCherry inh inactive, Pf growth 48h inactive[0.00184 µM], Pf growth 96h inactive, VACV Venus inh inactive, HCV inh inactive and NS1 function inh inactive.
O=P(O)(O)OP(=O)(O)O was read as Pf growth 48h 3.79µM, Pf growth 96h inconclusive and NS1 function inh inactive.
For CS(=O)(=O)N1Cc2ccccc2CC1C(=O)Nc1ccccc1C(N)=O (stereo not drawn) the results were VACV mCherry inh inactive, Pf growth 48h inactive, Pf growth 96h inactive, VACV Venus inh inactive, HCV inh inactive and NS1 function inh inactive.
For Oc1c(Cl)cc(Cl)cc1/C=N/NC(=S)NC1CC2C=CC1C2 (stereo not drawn) the results were VACV mCherry inh inconclusive, Pf growth 48h 0.83µM, Pf growth 96h inconclusive, VACV Venus inh inconclusive, HCV inh inconclusive and NS1 function inh inactive.
`COc1cccc(C(=O)Nc2cc(NC(=O)c3cccs3)ccc2C)c1` gave Pf growth 48h inactive, Pf growth 96h inconclusive, HCV inh inactive and NS1 function inh inactive.
For COc1cnc(-c2ccccn2)nc1Sc1cccc(Cl)c1 the results were Pf growth 48h inconclusive, Pf growth 96h 1.47µM, HCV inh 7.08µM and NS1 function inh inactive.
For C=CCSc1nc2ccccc2n1C(=O)/C=C/c1ccc(OC)c(OC)c1 the results were Pf growth 48h inconclusive, Pf growth 96h inactive, HCV inh inconclusive and NS1 function inh inactive.
`CCCCNC(=S)N1CCn2cccc2C1c1ccc(F)cc1` (stereo not drawn) gave VACV mCherry inh inactive, Pf growth 48h inconclusive, Pf growth 96h inconclusive, VACV Venus inh inactive and HCV inh inactive.
COc1ccccc1COCC(O)CN1CCN(S(=O)(=O)c2cccc(F)c2)CC1 (stereo not drawn) was read as Pf growth 48h inactive, Pf growth 96h inactive and HCV inh inactive.
Cc1cccc(Nc2c([N+](=O)[O-])c(=O)n(C)c3ccccc23)c1 was read as VACV mCherry inh inactive, Pf growth 48h 14.7µM, Pf growth 96h 10.4µM, VACV Venus inh inactive, HCV inh inconclusive and NS1 function inh inactive.
O=C(O)c1cn(-c2ccc(F)cc2)c2cc(N3CCNCC3)c(F)cc2c1=O was read as VACV mCherry inh inactive, Pf growth 48h inconclusive, Pf growth 96h 3.4µM, VACV Venus inh inactive and HCV inh inactive.
Cc1ccc(C)c(S(=O)(=O)Nc2ccc3oc(C)c(C(=O)O)c3c2)c1 was read as VACV mCherry inh inactive, Pf growth 48h inactive, Pf growth 96h inconclusive, VACV Venus inh inactive, HCV inh inactive and NS1 function inh inactive.
`CCOc1cc(CNCc2ccc(C(=O)O)cc2)ccc1OC` gave VACV mCherry inh inactive, Pf growth 48h inactive, Pf growth 96h inactive, VACV Venus inh inactive, HCV inh inactive and NS1 function inh inactive.
C/C=C/C(=O)OCC(=O)Nc1ccc(OC)c(Cl)c1 was read as VACV mCherry inh 8.9µM, Pf growth 48h inactive, Pf growth 96h inactive, VACV Venus inh 10µM, HCV inh inactive and NS1 function inh inactive.
Screening Cc1ccc(N2CCN(S(=O)(=O)c3ccc(F)c(C)c3)CC2)c(C)c1 returned Pf growth 48h inactive, VACV Venus inh inactive, HCV inh inactive and NS1 function inh inactive.
For COc1ccc(Cn2c(-c3ccc(C)cc3)nc3c(c(=O)c4ccccc4n3C)c2=O)cc1 the results were VACV mCherry inh inactive, Pf growth 48h 13.1µM, Pf growth 96h inconclusive, VACV Venus inh inactive, HCV inh inconclusive and NS1 function inh inactive.
For Cn1nnc(NC(=O)C(c2ccccc2)c2ccccc2)n1 the results were Pf growth 48h inactive, Pf growth 96h inactive, HCV inh inactive and NS1 function inh inactive.
Screening COc1ccc(NC2=NC(=S)N(c3cccc(C)c3)C23CCCCC3)cc1 returned VACV mCherry inh inactive, Pf growth 96h inactive, VACV Venus inh inactive, HCV inh inactive and NS1 function inh inactive.
For CCN1CCN(C(=O)CCc2nc3ccccc3c(=O)[nH]2)CC1 the results were VACV mCherry inh inactive, Pf growth 48h inactive, Pf growth 96h inactive, VACV Venus inh inactive, HCV inh inactive and NS1 function inh inactive.
For CC(NC(=O)CN(C)S(=O)(=O)c1ccc2c(c1)c(=O)n(C)c(=O)n2C)c1ccccc1 (stereo not drawn) the results were VACV mCherry inh inactive, Pf growth 48h inactive, Pf growth 96h inconclusive, VACV Venus inh inactive, HCV inh inactive and NS1 function inh inactive.
`CC(Nc1nc(-c2cccnc2)nc2ccccc12)c1ccc(F)cc1` (stereo not drawn) gave VACV mCherry inh inconclusive, Pf growth 48h 4.65µM, Pf growth 96h 6.57µM, VACV Venus inh inactive, HCV inh 8.91µM and NS1 function inh inactive.
Screening COc1ccccc1N1C(=O)CSC1=S returned Pf growth 48h inactive, Pf growth 96h inactive, HCV inh inactive and NS1 function inh inactive.
For O=C(CCCN1C(=O)C(c2ccccc2)Oc2cccnc21)NCc1ccccc1Cl (stereo not drawn) the results were Pf growth 48h inactive, Pf growth 96h inactive, HCV inh inconclusive and NS1 function inh inactive.
For COc1ccc([C@H]2CC(=O)C=C(c3ccc(F)cc3OCc3ccccc3)C2)cc1OC the results were VACV mCherry inh inconclusive, Pf growth 48h 9.3µM, Pf growth 96h inconclusive, VACV Venus inh inconclusive and HCV inh inconclusive.
